# Experimental data: PubChem BioAssay (EPA / NIEHS)
# Inconclusive results are not listed. Activity calls are given as the source filed them. The calls were made as follows: active = hit-call score of the fitted dose curve at least 0.9, where 1 is the maximum; inconclusive = response in the unintended direction; inactive = score below 0.9.
# Target: Nuclear receptor subfamily 4 group A member 2 (Homo sapiens) (UniProt P43354)
# Assay: ATG_NURR1_TRANS: Attagene TRANS-FACTORIAL HepG2 Assay for human Nuclear Receptor Related Protein 1 (NURR1) (AID 2282985)
# Details: HepG2 Attagene TRANS reporter, mRNA readout
# Description: ATG_TRANS is a cell-based, multiplexed-readout assay that uses HepG2, a human liver cell line, with measurements taken at 24 hours after chemical dosing in a 24-well plate.ATG_NURR1_TRANS is one of 30 assay component(s) measured or calculated from the ATG_TRANS assay. It is designed to make measurements of mRNA induction, a form of inducible reporter, as detected with fluorescence intensity signals by Reverse transcription polymerase chain reaction (RT-PCR) and Capillary electrophoresis technology.Data from the assay component ATG_NURR1_TRANS was analyzed into 1 assay endpoint. This assay endpoint, ATG_NURR1_TRANS, was analyzed in the positive analysis fitting direction relative to DMSO as the negative control and baseline of activity. Using a type of inducible reporter, measures of mRNA for gain-of-signal activity can be used to understand the reporter gene at the transcription factor-level as they relate to the gene NR4A2. Furthermore, this assay endpoint can be referred to as a primary readout, because this assay has produced multiple assay endpoints where this one serves a reporter gene function. To generalize the intended target to other relatable targets, this assay endpoint is annotated to the nuclear receptor intended target family, where the subfamily is orphan.
# Human liver HepG2 cells are transiently transfected with multiple reporter transcription units (MRTUs) in 6-well plates using FuGene 6 reagent (Roche; 3 ml FuGene/1 mg DNA). The MRTU constructs are regulated by a cis-regulating element (promoter). […] A major difference between the CIS and TRANS system is that in CIS activities of endogenous TFs are measured, whereas the TRANS assay evaluates changes in activities of exogenous, chimeric NR-Gal4 proteins. […] At the end of 24 hour incubation, total RNA was isolated using TriZol reagent (Invitrogen). The isolated RNA is then reverse-transcribed using oligo(dT) primer and Mo-MLV reverse transcriptase (Invitrogen) with DNAse I (Ambion) treatment for 30 min. The one-tenth of the produced cDNA was amplified by PCR using Taq DNA polymerase (Invitrogen) and two reporter sequence-specific primers. The PCR products were fluorescently labeled by primer extension with 6-arboxyfluorescein (6-FAM) 5'-labeled reporter sequence-specific primer (2 min at 95 C, 20 s at 68 C and 10 min at 72 C) and these products were digested with 5U of HpaI (New England Biolabs) for 2h at 37 C. The fragments were purified using Qiaquick PCR columns (Qiagen), analyzed on an ABI 3130xL genetic analyzer (Applied Biosystems) with peak positions identified by using a set of X-rhodamine (ROX)-labeled MapMarker1000 molecular weight standards (BioVentures). The raw capillary electrophoresis data was processed using Attagraph software (Attagene).
# Chain of Nuclear receptor subfamily 4 group A member 2 (Homo sapiens) (P43354 whole entry, looked up): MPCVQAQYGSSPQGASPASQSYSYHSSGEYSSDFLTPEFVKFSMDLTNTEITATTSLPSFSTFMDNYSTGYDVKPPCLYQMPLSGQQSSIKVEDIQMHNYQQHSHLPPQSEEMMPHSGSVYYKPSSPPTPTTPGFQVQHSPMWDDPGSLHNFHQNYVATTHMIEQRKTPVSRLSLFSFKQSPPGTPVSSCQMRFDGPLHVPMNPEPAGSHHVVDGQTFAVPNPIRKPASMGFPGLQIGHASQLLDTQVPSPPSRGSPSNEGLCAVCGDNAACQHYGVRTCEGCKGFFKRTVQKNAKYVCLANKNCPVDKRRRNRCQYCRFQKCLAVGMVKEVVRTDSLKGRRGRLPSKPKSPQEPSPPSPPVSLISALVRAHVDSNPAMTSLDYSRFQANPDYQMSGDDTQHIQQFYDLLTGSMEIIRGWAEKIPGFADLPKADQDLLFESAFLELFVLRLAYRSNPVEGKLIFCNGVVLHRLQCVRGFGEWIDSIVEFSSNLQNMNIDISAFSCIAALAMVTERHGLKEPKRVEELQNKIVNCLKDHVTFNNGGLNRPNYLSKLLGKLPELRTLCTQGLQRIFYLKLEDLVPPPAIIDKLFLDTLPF
SMILES,outcome,AC50
CCOC(=O)C(C)(C)Oc1ccc(Cl)cc1,inactive,–
Cc1cc(NC(=O)C(=O)O)cc(C)c1Oc1ccc(O)c2c1CCC2,inactive,–
CC(=O)Oc1ccccc1C(=O)O,–,100 µM (active)
CCCCCCOCCO,inactive,–
CC1(C)CC(N=C=O)CC(C)(CN=C=O)C1 (stereo not given),inactive,–
CCCCCCC(=O)OCC,inactive,–
CC1(C)NC(=O)NC1=O,inactive,–
CCNc1cccc(C)c1,inactive,–
O=c1c(O)c(-c2ccc(O)c(O)c2)oc2cc(O)cc(O)c12,inactive,–
O=C(OCCCCCOC(=O)c1ccccc1)c1ccccc1,inactive,–
CN1CCN(Cc2cc(-c3ccc4[nH]c(=O)oc4c3)co2)[C@@H](c2ccc(F)cc2)C1,inactive,–
NCC1(Cc2noc(=O)[nH]2)CCCCC1,inactive,–
Nc1ccc2c(c1)C(=O)c1ccccc1C2=O,inactive,–
CCCc1cc(=O)[nH]c(=S)[nH]1,inactive,–
CCCCC(CC)COC(=O)CC(C(=O)OCC(CC)CCCC)S(=O)(=O)O (stereo not given),inactive,–
COc1cc(S(=O)(=O)O)c(C)cc1N=Nc1c(O)ccc2cc(S(=O)(=O)O)ccc12,inactive,–
Cc1ccc(C)c(C)c1,inactive,–
O=C(O)CCCCC(=O)O,inactive,–
CC1=C(/C=C/C(C)=C/C=C/C(C)=C/CO)C(C)(C)CCC1,–,2.86 µM (active)
COc1ccc(S(=O)(=O)N2C(=O)[C@@](c3ccccc3OC)(N3C[C@H](O)C[C@H]3C(=O)N(C)C)c3cc(Cl)ccc32)c(OC)c1,inactive,–

SMILES,outcome,AC50
Cc1oc(-c2ccccc2)nc1CCOc1cccc2c1ccn2CCC(=O)O,inactive,–
Cc1ccc(C(C)C)c(O)c1,inactive,–
Cc1cccc([N+](=O)[O-])c1C,inactive,–
Oc1ccc2ccccc2c1N=Nc1ccccc1,inactive,–
Cc1ccc(Cl)cc1,inactive,–
CCCCN(CCCC)CCCC,inactive,–
CCCCCCCC=O,inactive,–
Cc1c(C(=O)O)c(O)cc2c1C(=O)c1c(O)c([C@@H]3O[C@H](CO)[C@@H](O)[C@H](O)[C@H]3O)c(O)c(O)c1C2=O,inactive,–
COc1cc(-c2nc(NC(=O)c3cc4cc(C)cc(C)c4n3CC(=O)O)sc2CCC2CCCCC2)c(OC)cc1Cl,inactive,–
NC(=O)Cn1c(=O)cc(CCN2CCN(c3nccc4sccc34)CC2)c2ccc(F)cc21,inactive,–
Oc1ccc2c(c1)OC[C@@H](N1CCC(O)(c3ccc(F)cc3)CC1)[C@H]2O,inactive,–
COC(=O)c1ccc(O)cc1,inactive,–
C=CCOC(=O)c1ccccc1C(=O)OCC=C,inactive,–
CCCCCC(=O)O,inactive,–
c1cc(-c2ccncc2)ccn1,inactive,–
CCCCCCCCCCCC(=O)OC,inactive,–
Cc1cc(=O)[nH]c(=S)[nH]1,inactive,–
CC(=O)C(C)=CC1C(C)=CCCC1(C)C (stereo not given),inactive,–
CC(C)(C)c1cc(O)c(C(C)(C)C)cc1O,inactive,–
COCCOC[C@H](CC1(C(=O)NC2CCC(C(=O)O)CC2)CCCC1)C(=O)Oc1ccc2c(c1)CCC2 (stereo not given in full),inactive,–
